Experimental data from PubChem BioAssay AID1030 (National Center for Advancing Translational Sciences (NCATS), 2008).
“And” between values parts separate entries of the source, which are not always exact repeats. Identical values can stand only once. Hit rate of the full screen: of about 220,000 compounds, about 16,000 (7.3%) were called active. Where a call stands in place of a potency, no number is given. About 25% were inconclusive and are not listed. Calls come from the whole dose curve; as a rule, active = well fitted inhibition curve with a large enough effect (not every such curve was filed as active); inconclusive = small, poorly fitted or top-dose-only effect, or another doubt; inactive = no such curve, though single readings can be large or run the other way. The full list was thinned out, with actives kept by preference. Where a structure was tested more than once in an assay, its records may differ in their call.

Biological target: Aldehyde dehydrogenase 1A1 (Homo sapiens) (UniProt P00352)
Assay: qHTS Assay for Inhibitors of Aldehyde Dehydrogenase 1 (ALDH1A1)
Details: Purified ALDH1A1, NADH fluorescence, propionaldehyde substrate; series mostly up to 75.3 µM
Potency is the fitted concentration of half-maximal effect.

Chain of Aldehyde dehydrogenase 1A1 (Homo sapiens) (P00352 whole entry, looked up): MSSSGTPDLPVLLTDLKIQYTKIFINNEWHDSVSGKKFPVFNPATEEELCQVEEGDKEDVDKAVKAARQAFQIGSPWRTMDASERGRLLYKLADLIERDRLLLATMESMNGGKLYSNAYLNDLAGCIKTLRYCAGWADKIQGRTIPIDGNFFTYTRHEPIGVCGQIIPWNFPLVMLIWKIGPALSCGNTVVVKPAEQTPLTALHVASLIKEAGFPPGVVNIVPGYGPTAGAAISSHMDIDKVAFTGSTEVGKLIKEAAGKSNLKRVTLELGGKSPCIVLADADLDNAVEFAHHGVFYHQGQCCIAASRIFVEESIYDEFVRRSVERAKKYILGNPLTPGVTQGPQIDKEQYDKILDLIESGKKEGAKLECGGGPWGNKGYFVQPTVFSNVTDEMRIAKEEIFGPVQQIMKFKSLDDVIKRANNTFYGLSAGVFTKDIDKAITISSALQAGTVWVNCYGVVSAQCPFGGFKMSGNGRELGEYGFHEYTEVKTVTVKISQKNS

Structure (SMILES)	Potency	activity, negative = inhibition
O=C(Nc1ccccc1)N1CCN(C(=O)Nc2ccccc2)CC1	inactive	–
CCOC(=O)c1nn(-c2cccc(C)c2)cc1C(=O)c1ccccc1	5.01 µM (active)	–
CN1CCN(C(=O)CCc2ncc(C(F)(F)F)cc2Cl)CC1	inactive	–
CS(=O)(=O)c1ccc2nnn(OCC(=O)Nc3cccc(C#N)c3)c2c1	10 µM (active)	–
Cc1cccc(C(=O)NCC(=O)OCC(=O)N2CC3(C)CC2CC(C)(C)C3)c1 (stereo not drawn)	inactive	–
CC(NC(=S)NC1CCCCC1)C(c1ccccc1)N1CCOCC1 (stereo not drawn)	inactive	–
O=C(NCc1ccco1)c1sc2cccc(F)c2c1Cl	28.2 µM (active)	–
CC(=O)Nc1ccc(S(=O)(=O)Nc2ccc(-c3ccc4nnc(C)n4n3)cc2)cc1	inactive	–
CCN(CC)CCN(C(=O)c1cccc([N+](=O)[O-])c1)c1nc2ccc(OC)cc2s1	inactive	–
CCOc1c(CNCc2ccc(C(=O)O)cc2)cccc1OC	inactive	–
CCc1ccc(-n2c(=S)sc3c(=O)n(-c4ccccc4OC)c(=S)[nH]c32)cc1	12.6 µM (active)	–
Cc1coc2c(O)cc3c(c12)OC1(N2CCCCC2)C(=O)NCCCC31 (stereo not drawn)	20 µM (active)	–
CCN1CCN(CCCCOc2ccccc2F)CC1	inactive	–
CCOC(=O)CN1CCC(c2ccccc2)CC1	inactive	–
CCn1c(SCC(=O)Nc2nccs2)nnc1-c1ccco1	inactive	–
O=C(N/N=C/c1cccc([N+](=O)[O-])c1)C1CC(=O)N(c2ccc(Br)cc2)C1 (stereo not drawn)	inactive	–
NC(=S)N/N=C/c1ccc([N+](=O)[O-])cc1	inactive	–
COc1ccc2c(c1)CCC/C2=N\OC(=O)c1ccccc1F	inactive	–
CC(=O)NC(Cc1ccc(F)c(F)c1)C(=O)NC1CCN(c2nnnn2-c2ccccc2)CC1 (stereo not drawn)	3.16 µM (active)	–
CCOc1ccc(NC(=O)CSc2ncnc3c2sc2ccccc23)cc1	inactive	–
O=C(Nc1ccc2c(c1)OCO2)c1ccc(N2C(=O)c3ccccc3C2=O)cc1	inactive	–
Cc1c(C(=O)NCc2ccccc2)cnn1-c1ccccc1	inactive	–
Cc1ccc(CN(C)CC(=O)Nc2cccc([N+](=O)[O-])c2)o1	inactive	–
c1ccc(C(c2ccccc2)N2CCN(Cc3nnnn3C3CCCCC3)CC2)cc1	7.94 µM (active)	–
CCN(CC)CCNC(=O)c1ccc(NS(=O)(=O)c2ccc3c(c2)OCCO3)cc1	inactive	–
COC(=O)c1cn(C(=O)c2ccc(Cl)cc2)c2ccccc12	inactive	–

Structure (SMILES)	Potency	activity, negative = inhibition
COc1ccc(S(=O)(=O)Nc2ccc(O)c(Sc3nc4ccccc4s3)c2)cc1	17.8 µM (active)	–
O=C(c1ccc(F)cc1)c1cn(Cc2ccc(F)cc2)c2cc3c(cc2c1=O)OCCO3	inactive	–
CCCCC(=O)Nc1ccc(C(=O)Nc2cc(C(F)(F)F)ccc2Cl)cc1	inactive	–
C=CCN(C(=O)c1cc(C)cc(C)c1)C1(C(=O)Nc2ccccc2)CCN(C(C)C)CC1	inactive	–
Fc1ccc(CNCc2ccc(Br)cc2)cc1	inactive	–
CCCC(=O)Nc1nc2ccc(NC(=O)c3c(F)c(F)c(OC)c(F)c3F)cc2s1	inactive	–
O=C(CC1C(=O)NCCN1CC(c1ccccc1)c1ccccc1)NCCc1cn[nH]c1 (stereo not drawn)	14.1 µM (active)	–
COc1ccc(C2CC(c3ccccc3)=NN2C(=O)COC(=O)COc2ccccc2)cc1 (stereo not drawn)	inactive	–
CN(C)c1nccc(NCc2ccccc2)c1C#N	inactive	–
COC(=O)c1cc2c(ccn2C)n1C	inactive	–
O=C(Nc1cccc(F)c1)N1C2CCC1CC(O)(c1cccnc1)C2 (stereo not drawn)	inactive	–
COc1ccccc1NC(=O)C1=C(C)NC(=O)NC1c1ccc(C)s1 (stereo not drawn)	inactive	–
O=C(COC(=O)CNC(=O)c1ccccc1F)NCC(F)(F)F	inactive	–
Cc1nn(CCOc2ccccc2)c(=O)n1-c1ccccc1F	inactive	–
Cc1ccc(NC(=S)N(CCN(C)C)Cc2cccs2)cc1C	inactive	–
CCOC(=O)CSc1nc2c(c(=O)n(C)c(=O)n2C)n1Cc1ccccc1F	39.8 µM (active)	–
CCC(C)NC(=O)Cn1nc(C(F)(F)F)c2c1CCC2 (stereo not drawn)	inactive	–
COc1ccc(Nc2ncc(F)c(N3CCOCC3)n2)cc1	inactive	–
CCC(C)(C)NC(=O)/C=C/c1cc(OC)c(OC)c(S(=O)(=O)N2CCc3ccccc32)c1	inactive	–
NS(=O)(=O)c1ccc(CCNC(=O)c2ccc(Cl)cc2[N+](=O)[O-])cc1	inactive	–
O=C(N/N=C/c1ccc2c(c1)OCO2)c1ccc(Cn2cc([N+](=O)[O-])cn2)o1	inactive	–
COc1ccccc1N1CCN(c2ccc([N+](=O)[O-])nc2)CC1	inactive	–
CC(=O)Nc1ccc(C(=O)/C=C/c2ccc[nH]2)cc1	inactive	–
O=C(Nc1cccc(C(=O)N2CCCC2)c1)c1ccccc1	inactive	–
O=C(c1ccc(Cl)cc1)c1cnc(Nc2ccccc2)s1	inactive	–
COc1ccc(NC(=O)COC(=O)CNC(=O)C2CCCCC2)cc1	inactive	–

Structure (SMILES)	Potency	activity, negative = inhibition
CC(=O)Nc1ccc(NC(=O)COc2ncnc3ccccc23)cc1	inactive	–
COC(=O)Nc1c(C)n(C)n(-c2ccccc2)c1=O	inactive	–
O=C(NN1C(=O)C2C3C=CC(C3)C2C1=O)c1ccco1 (stereo not drawn)	inactive	–
NC(=O)C[n+]1cccc(C(N)=O)c1	inactive	–
CNC(=O)CSc1nnnn1-c1ccc(C)cc1C	inactive	–
CSc1nsc(SC)c1NC(=O)OC1CCCCC1	20 µM (active)	–
COc1ccc(S(=O)(=O)N2CCN(C(=O)c3cc(C)oc3C)CC2)cc1	inactive	–
COC(=O)c1ccc(-n2cnc3ccccc32)nc1	inactive	–
C=C(C(C)=O)C(O)c1cccs1 (stereo not drawn)	inactive	–
O=C(Oc1ccc([N+](=O)[O-])cc1)c1ccc(Cl)c(S(=O)(=O)N2CCCCC2)c1	12.6 µM (active)	–
O=C1N/C(=N\N=C\c2ccco2)SC1Cc1ccc(F)cc1 (stereo not drawn)	inactive	–
Cc1[nH]c2ccccc2c1C(=O)COC(=O)C(C)C	inactive	–
O=c1c(Cl)c(NC2CC2)cnn1-c1ccccc1	inactive	–
O=c1[nH]c2cccnc2n(CCNc2ncc(C(F)(F)F)cc2Cl)c1=O	inactive	–
Cc1nc(CN2CCN(C(=O)CCc3nnc(Cc4c[nH]c5ccccc45)o3)CC2)cs1	inactive	–
CC(C)(C)C(=O)N(Cc1ccccc1)c1ccccn1	inactive	–
CCC1=C(C(=O)OC)C(c2cc(OC)ccc2OC)C(C#N)=C(N)O1 (stereo not drawn)	17.8 µM (active)	–
COCCNC(=S)N(Cc1cccnc1)Cc1ccc(OC)c(OC)c1	inactive	–
O=C(Nc1ccccc1C(F)(F)F)N1CCCC1c1cccnc1 (stereo not drawn)	inactive	–
CSc1nc2nc(-c3cccc(C(F)(F)F)c3)ccn2n1	inactive	–
O=C(COC(=O)c1ccc(Cl)nc1)NCc1cccs1	8.91 µM (active)	–
Cc1c(S(=O)(=O)O)ccc(N=Nc2c(O)c(C(=O)O)cc3ccccc23)c1Cl	3.55 µM (active)	–
COc1cccc(CN(C)CC(=O)NCc2ccccc2Cl)c1OC	inactive	–
CSC1=N/C(=C\c2ccc3c(c2)OCO3)C(=O)S1	inactive	–
CCSc1nc(C)nc2c1oc1ccccc12	inactive	–
C=CC1(C)CC(=O)C2(O)C(C)(O1)C(OC(C)=O)C(O)C1C(C)(C)CCC(O)C12C (stereo not drawn)	inactive	–

Structure (SMILES)	Potency	activity, negative = inhibition
CC(C)(C)n1ncc2c(=O)n(Cc3ccc(Cl)cc3)cnc21	inactive	–
COc1cccc(NC(=O)c2nn(C34CC5CC(CC(C5)C3)C4)cc2[N+](=O)[O-])c1	0.224 µM (active)	–
Cc1ccc(S(=O)(=O)NC(=O)N2CCCN(Cc3ccc(F)cc3)CC2)cc1	inactive	–
COCCn1c(=S)[nH]c2cc(C(=O)NCCc3ccc(OC)c(OC)c3)ccc2c1=O	inactive	–
CCN(CC(=O)NCCc1ccccc1)S(=O)(=O)c1ccc(C)cc1	inactive	–
C[C@@H](C(=O)Nc1ccc2ccccc2c1)[C@@H]1C[C@@]1(C)[C@@H](NC(=O)c1cccnc1)c1ccccc1	inactive and 22.4 µM (active)	–
CC(C)(C)n1nnnc1C(c1cccs1)N(Cc1cccnc1)CC1CCCO1 (stereo not drawn)	inactive	–
CN(C)C(=O)CSc1n[nH]c(-c2ccco2)n1	inactive	–
COc1ccc(C(F)(F)F)cc1N/C=C\c1nnnn1-c1ccc(C)cc1	25.1 µM (active)	–
O=C(CN1C(=O)c2ccccc2S1(=O)=O)N1CCc2ccccc21	inactive	–
COc1cc(OC)cc(C(=O)NCCSCc2ccco2)c1	inactive	–
COc1ccc(-n2c(C)cc(C(=O)CN3C(=O)NC4(CCc5ccccc54)C3=O)c2C)cc1 (stereo not drawn)	inactive	–
O=C(CCc1ccccc1)NNC(=O)c1ccc(Br)cc1	inactive	–
COc1cccc(CNC(=O)CCC2CCCN(C(=O)c3ccoc3C)C2)c1 (stereo not drawn)	22.4 µM (active)	–
COc1cc(NS(=O)(=O)c2ccc(NC(=O)CN3C(=O)c4ccccc4C3=O)cc2)ncn1	inactive	–
CC12C(=O)N(c3ccccc3)C(=O)C1C(c1ccccc1)N1CCCN12 (stereo not drawn)	inactive	–
O=C1C[C@@H](O)[C@@H](O)[C@H]2[C@@H]3C(=O)N(Cc4ccc5c(c4)OCO5)C(=O)[C@@H]3CC[C@H]12	–	-12% [at 13.5 µM] (inactive) and -15.2% [at 13.5 µM] (inactive)
CC/C(Cc1ccccc1)=N/NC(=O)CCn1nnc2ccccc21	inactive	–
CC(=O)Nc1ccc(NC(=O)C(C)n2c3ccccc3c3nc(=O)cc(C)n32)cc1 (stereo not drawn)	inactive	–
CCc1ccccc1NC(=O)c1cccs1	25.1 µM (active)	–
CC(C)(C)c1cc(NC(=O)NN2CCOCC2)nn1-c1c(Cl)cc(Cl)cc1Cl	inactive	–
Cc1ccc(N2C(=O)SC(N(CC(=O)O)c3ccc(C)cc3)C2=O)cc1 (stereo not drawn)	inactive	–
CCn1c(CNC(=O)c2ccc(OC)c(OC)c2)nnc1SCC(=O)Nc1ccccc1	inactive	–
O=C(Nc1ccc(Br)cn1)c1ccc([N+](=O)[O-])cc1Cl	inactive	–
O=C(c1ccncc1)c1ccc([N+](=O)[O-])cc1	inactive	–
